# Molecular target: TSPYL2
# Assay: pooled miR-30 sensor sort-seq; sequence = guide strand
# Settings: shRNA
# Further: reference of the scale not given here.
row,Sequence,sensor-assay potency score (higher = more potent)
1,TTGATAATCTCAGCAATCCTGT,-0.197
2,ATAGATGTCCTCATCTTGCTGG,0.469
3,TTGATCAAAATTGAAATTCTGG,0.568
4,TCATTGTCACTGTCGCTGCTGT,-0.335
5,TTGACAATCACCATGTTTGTGA,0.272

# Molecular target: TTC27
# Assay: as above
# Settings: shRNA
row,Sequence,sensor-assay potency score (higher = more potent)
1,TTAAAAATCAATATCTTGCATT,-0.512
2,TTTAAGGACCTGAACATCTTTG,-0.304
3,TTCTTTTGAAAATTAGTGCAGA,-0.195
4,TGAACCTTGATAGTCTTCCAAG,-1.57
5,TTTTTCTCCAGCTCTTGTCTAA,-0.459
6,TATCCAACTGATCTTTTGCTTT,-0.994
7,TTCTAGAGTCACACAGCGCTGA,0.0912
8,TACACTTGAGAGCTTCTTGTAA,-0.514
9,TTACTTTTTGTTTTAATCGGAT,-0.347
10,TACACACTCTTGAAACTCCTTA,0.361
11,TTGCTGAACCTTGATAGTCTTC,-0.804
12,TACAGATGTATCTTTTACCAGC,-0.789

# Molecular target: TTC7A
# Assay: as above
# Settings: shRNA
row,Sequence,sensor-assay potency score (higher = more potent)
1,TTGGCTTCGCTCATCTTCGGCT,-0.61
2,TGGCACTGGAGATCTGTCGGAC,-0.75
3,TTTGATGACAAAAGCCTCCGAC,-0.154
4,TCTTGCTTGGACTTCAGGGTGG,0.115
5,TTCAGATGCCTCGACGTGCTGT,-0.177
6,TTCATCTTGCTTGGACTTCAGG,-0.871
7,TTCCTCGATGTTGTCCTTGGGG,-0.621
8,TAGAGTACTGAGTGAGAAGTGG,-0.197
9,TTCTGCAAGCTCACTGTCCGGT,0.427
10,TTGTGGTCTTCTCCAATTCCTG,-1.59
11,TCTCCTTCAAACACTGCTCCAG,-0.633
12,TTTGGCTTCGCTCATCTTCGGC,-0.912

# Molecular target: TTLL3
# Assay: as above
# Settings: shRNA
row,Sequence,sensor-assay potency score (higher = more potent)
1,TTGACCTTCCGACAGGTGCTAG,-0.947
2,TTGGATTGTAAAGATCTTCTTC,0.486
3,TTTATTTGGTGTTGGATCCAGG,-0.616
4,TAGCTGTCGCGGTAGAACCACA,-1.71
5,TGTCGCGGTAGAACCACACGGT,-0.291
6,TAGGGTATGACTTCCACTCAGA,-0.0416
7,ATCATCGAAGTCGAACAGCTGT,-0.524
8,TTGCACGCCAGCACAGAGCCGG,-1.05
9,TTCTGCACCACCCACTTGCCGT,-1.06
10,TACTTCTGCACCACCCACTTGC,-0.25
11,TAAATCATCGAAGTCGAACAGC,-0.665

# — the OligoGym collection
